# Results published in PubChem BioAssay AID939 (National Center for Advancing Translational Sciences (NCATS), 2007).
# Records with an inconclusive call do not appear.
# Experiment: Confirmation Concentration-Response Assay for Agonists of the Thyroid Stimulating Hormone Receptor
# Conditions: HEK293 TSHR-CNG cells, membrane potential dye, cAMP; measured here: parental HEK293 counter-screen max
# In short: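 Read-out: membrane potential dye fluorescence (emission 590 nm) after 30 min compound exposure, reflecting cAMP-gated CNG opening in TSHR/CNG HEK 293 cells. Dye with 100 uM RO 20-1724 pre-equilibrated 60 min at room temperature. CNG-only parental cells control.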
row,SMILES,max response
1,CC1(C)c2ccccc2N2CC(=O)NC21/C=C/c1ccco1 (stereo not drawn),9.74%
2,Cc1cnc(NC(=O)c2ccc3c(c2)C(=O)N(Cc2ccco2)C3=O)s1,-10.7%
3,Nc1cc(CN2C(=O)c3ccccc3C2=O)cc(Cl)c1O,4.5%
4,COCCNC(=O)C(c1ccccc1)N(Cc1cccs1)C(=O)Cn1nnc2ccccc21 (stereo not drawn),6.98%
5,O=C1N(c2ccccc2)C2CS(=O)(=O)CC2N1c1ccc(Cl)c(Cl)c1 (stereo not drawn),-23.3%
6,CN1C(=O)C2C=CC1C1C(=O)N(c3ccccc3)C(=O)C21 (stereo not drawn),2.29%
7,O=C(COC(=O)C1c2ccccc2Oc2ccccc21)Nc1ccc2c(c1)OCO2,8.54%
8,Cc1cccc(NC(=O)CSc2nnc(-c3ccccc3)n2N)c1C,-2.22%
9,Cc1occc1-c1nnc(SCC(=O)Nc2ccccc2)n1C(C)c1ccccc1 (stereo not drawn),-10%
10,Cn1c(=O)[nH]c(=O)c2c1nc(N1CCCCCC1)n2CCCSc1nc2ccccc2o1,12.7%
11,Cc1ccc(S(=O)(=O)N2CCC(C(=O)NCCCN3CCCCCC3)CC2)cc1,-4.36%
12,COc1ccc(-c2cc(C(F)(F)F)nc(SCCC(=O)N3CCOCC3)n2)cc1,13%
13,O=S1(=O)N=C(Oc2ccccc2)c2ccccc21,-6.77%
14,O=C1C2C3CCCC3=C3CCCC3C2C(=O)N1c1ccc(Cl)cc1 (stereo not drawn),-8.66%
15,c1ccc(-n2cnc3cc(NCc4ccncc4)ccc32)cc1,1.12%
16,CCN(c1ccccc1)S(=O)(=O)c1ccc(Oc2ccc(-n3ccnc3)cc2)nc1,-1.61%
17,COC(=O)c1cc(NC2c3ccccc3C(=O)N2c2cccnc2)cc(C(=O)OC)c1 (stereo not drawn),17.7%
18,CCS(=O)(=O)N1CCN(C(C)CCc2ccccc2)CC1 (stereo not drawn),-2.55%
